CYP2C9 inhib = inhibitors of human CYP2C9; P11712; CYP2C9 Supersomes, luciferin-H conversion, luminescence; inhibition, % at 5 µM; hit rate 20% among 96,000;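 active = blocking of liver enzyme CYP2C9 beyond about 50% at 5 µM, limit read from the data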
CYP2C19 inh = blocks human cytochrome P450 2C19. P33261. CYP2C19 Supersomes, luciferin-H EGE luminescence, 30 min. inhibition, % at 5 µM. hit rate 21% among 96,000;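 active = CYP2C19 inhibition above a set limit at 5 µM in the primary screen, cut at about 50% in these data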;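 note: plate controls were negative control wells for no effect and 2.5 mM tranylcypromine positive control for full effect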
Target sequence (P33261 whole entry, looked up): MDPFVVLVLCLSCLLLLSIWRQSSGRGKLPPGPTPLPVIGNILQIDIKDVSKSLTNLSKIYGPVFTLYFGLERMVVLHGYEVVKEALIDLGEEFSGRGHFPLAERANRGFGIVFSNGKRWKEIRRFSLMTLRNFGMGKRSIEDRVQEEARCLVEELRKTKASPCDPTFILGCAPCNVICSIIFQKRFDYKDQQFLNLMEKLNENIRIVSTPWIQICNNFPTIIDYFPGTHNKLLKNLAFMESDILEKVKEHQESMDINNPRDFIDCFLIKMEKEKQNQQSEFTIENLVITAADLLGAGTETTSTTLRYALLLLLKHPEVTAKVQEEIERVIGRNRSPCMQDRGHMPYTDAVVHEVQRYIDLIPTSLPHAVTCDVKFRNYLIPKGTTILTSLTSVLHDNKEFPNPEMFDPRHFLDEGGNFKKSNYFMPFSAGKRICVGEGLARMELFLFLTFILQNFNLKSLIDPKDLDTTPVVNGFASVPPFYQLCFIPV
CYP2C9 activ = activators of human CYP2C9 | hit rate 1.4% among 96,000 | P11712 | activation factor at 5 µM | recombinant CYP2C9, luciferin-H conversion, luminescence; hits give high values; factor 1 = untreated enzyme, 0 = blocked | AID 1024;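 active = activation factor of 2 or more for CYP2C9 at a 5 µM dose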;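 note: 0 = sulfaphenazole-blocked wells and 1 = vehicle-only wells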
Measles CPE = protection of cells from measles virus. AID 841. Measles virus-infected cells, CPE protection, absorbance. hit rate 1.5% among 140,000. protection (pct of control), % at 4 µM; in the data active = protection mostly above about 24%, no sharp cut-off; inactive = mostly below about 26%
CYP2C19 act = cytochrome P450 2C19 (human) activation. P33261. recombinant CYP2C19, luciferin-H EGE luminescence; hits give high values; 0 = fully inhibited enzyme, 1 = untreated enzyme. activation factor at 5 µM. 96,000 tested, under 10 active. AID 1025;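 active = activation factor of at least 2 at 5 µM in the primary screen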;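 note: 0 = wells with 2.5 mM tranylcypromine and 1 = vehicle-only wells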
* marks the source's active call; other numbers are inactive results; nt = no result given. Most compounds without a hit are left out; they make up all but 22% or so of the library.

SMILES	CYP2C9 inhib	CYP2C19 inh	CYP2C9 activ	Measles CPE	CYP2C19 act
CCCCN(CC)C(=O)Cn1ncc2c1-c1cc(C)ccc1OC2	70.3*	77.4*	0.3	9.2	0.2
Cc1cnn(-c2ccc3nnc(-c4ccc(Cl)cc4)n3n2)c1	27.9	19.3	0.7	3.5	0.8
C/C(=N\NC(=O)Nc1ccccc1)c1ccccc1	nt	nt	nt	8.8	nt
O=C(NCC1OCCc2ccccc21)c1ccc(NC(=O)c2cccc(Br)c2)cc1 (configuration not stated)	nt	nt	nt	6.8	nt
O=C(Nc1ccccc1)C(=O)Nc1ccccn1	21.8	29.7	0.8	26.5*	0.7
Cc1cccc(NC(=S)NNC(=O)c2ccc(Br)o2)c1	56.3*	22.9	0.4	4.4	0.8
CC(C)C12CN3CC(C(C)C)(CN(C1)C3c1ccccc1O)C2=O (configuration not stated)	89.6*	90.7*	0.1	32.6	0.1
O=C(Cn1nnc(-c2cccs2)n1)N1c2ccccc2Sc2ccc(C(F)(F)F)cc21	nt	nt	nt	5.6	nt
O=C(CSc1nnnn1Cc1ccccc1)NCCc1ccccc1	32.6	20.2	0.7	19.1	0.8
Cc1ccc(NCc2nnc(SCC(=O)Nc3ccccc3)n2CC2CCCO2)c(C)c1 (configuration not stated)	48.9	52.3*	0.5	5.9	0.5
c1csc(-c2nn[nH]n2)c1	36.4	94.8*	0.6	13.4	0.1
COc1ccc(-c2noc(CSc3ccccc3)n2)cc1OC	20.9	31.1	0.8	4.7	0.7
CCOC(=O)Cn1c(=O)oc2cc(S(=O)(=O)Nc3cc(OCC)ccc3OCC)ccc21	74.4*	73.4*	0.3	12.2	0.3
CC(C)=CC[N+]1(C)CCCCC1	nt	nt	nt	6.4	nt
COc1ccc(C2C(C(=O)OC3CCCCC3)=C(C)Nc3nnnn32)c(OC)c1OC (configuration not stated)	nt	nt	nt	1.8	nt
O=C(Nc1ccccc1OC(=O)c1ccc(Cl)cc1)c1ccc(Cl)cc1	nt	nt	nt	79.4*	nt
COc1cc2nc(SCC(=O)NCCc3ccccc3)n(Cc3ccco3)c(=O)c2cc1OC	95.9*	65.8*	0	5.5	0.3
Cc1oc(-c2ccccc2Cl)nc1CS(=O)CC(=O)NCc1cccs1 (configuration not stated)	68.8*	71.0*	0.3	19.8	0.3
COCc1nnc(NC(=O)c2ccc(Cl)cc2[N+](=O)[O-])s1	nt	nt	nt	39.4	nt
Cc1cccc(OC(=O)n2c(=S)oc3cc(Cl)ccc32)c1	nt	nt	nt	9.2	nt
CN(C)C(/C=C/Nc1ccccc1F)=C(C#N)C#N	49.5	19.2	0.5	4.4	0.8
Cc1cccc(C)c1NC(=O)N1CCC(c2nc3ccccc3o2)CC1	14.4	6.3	0.9	2.5	0.9
Cc1ccc(-n2nnnc2SCC(=O)Nc2sccc2C#N)cc1	nt	nt	nt	5.2	nt
O=S(=O)(Nc1cccc2c1CCCC2)c1cccc(C(F)(F)F)c1	nt	nt	nt	16.2	nt
CC1(C)CC(=O)C2=C(C1)N(c1ccc(F)cc1)C(=O)NC2(C(F)(F)F)C(F)(F)F	0.6	0.1	1	5.2	1
SMILES	CYP2C9 inhib	CYP2C19 inh	CYP2C9 activ	Measles CPE	CYP2C19 act
CCn1c(NCc2ccc3c(c2)OCO3)nc2ccccc21	20.6	73.4*	0.8	9.4	0.3
O=C(CS(=O)(=O)Cc1ccccc1)Nc1ccc(Cl)cn1	nt	nt	nt	8.3	nt
Cc1csc(SCC(=O)Nc2nc(-c3ccccc3)cs2)n1	25.0	28.1	0.8	4.5	0.7
O=C(CSc1nnc(-c2ccccn2)n1Cc1ccccc1)Nc1ccc2c(c1)OCO2	15.0	0.8	0.8	4.9	1
COc1cc2c(C#N)c(N3CCN(c4ccccc4OC)CC3)nc(N)c2c(N)n1	68.2*	100.3*	0.3	6.8	0
N#Cc1c(-c2ccccc2)c(-c2ccccc2)nn(CC(=O)NNC(=O)Nc2ccccc2)c1=O	53.0*	25.3	0.5	7.0	0.7
Cc1onc(-c2ccccc2Cl)c1C(=O)Nc1cccnc1	14.9	19.4	0.9	3.2	0.8
CCC(Nc1ccc(OC)cc1)C(=O)N/N=C/c1ccc([N+](=O)[O-])cc1 (configuration not stated)	nt	nt	nt	4.3	nt
CC1CCCN(CCCNC(=O)CCn2nc(-c3ccccc3)ccc2=O)C1 (configuration not stated)	87.0*	-4.3	0.1	8.2	1
CC1=C/C(=N\NC(=O)c2ccccc2)CC1	nt	nt	nt	11.8	nt
Nc1nnnn1CC(=O)OCc1cccc(Br)c1	-159.6	35.6	2.6*	8.2	0.6
Cc1c(-n2c(SCC(=O)O)nnc2-c2ccccc2Cl)c(=O)n(-c2ccccc2)n1C	nt	nt	nt	7.0	nt
CC(C)CCn1nnnc1C(c1ccc(F)cc1)N1CCN(C(=O)c2ccco2)CC1 (configuration not stated)	96.5*	63.0*	0	18.5	0.4
COCCCN(C(=O)Nc1ccccc1)C(C)c1ccncc1 (configuration not stated)	59.5*	76.9*	0.4	7.0	0.2
CCOC(=O)c1csc(NC(=O)COc2ccc(Cl)cc2Cl)n1	nt	nt	nt	3.4	nt
COc1cc(C2C3C(=O)N(c4ccc(F)cc4)C(=O)C3ON2c2ccccc2)ccc1O (configuration not stated)	53.3*	41.8	0.5	12.2	0.6
CCCCCC(=O)N1CCN(CCN=CC2=C(O)CC(c3ccc(OC)c(OC)c3)CC2=O)CC1 (configuration not stated)	64.5*	40.2	0.4	10.6	0.6
CCOC(=O)/C(C#N)=C/c1c(OCC)n(CC)c2ccccc12	nt	nt	nt	25.6	nt
O=S(=O)(c1cccc2cccnc12)N1CCOCC1	-300.8	39.4	4*	11.9	0.6
CSCC[C@@H](C(=O)NCc1cccs1)N1Cc2ccccc2C1=O	38.2	59.4*	0.6	7.8	0.4
CC(C)(C)c1cc(Br)ccc1OCC(=O)Nc1ncn[nH]1	34.0	54.2*	0.7	23.3	0.5
COc1cc(C)c(Cl)cc1S(=O)(=O)n1cnc(C)c1	-104.9	97.0*	2*	4.2	0
Cc1ccc(NC(=O)COC(=O)C2CC3C=CC2C3)cc1S(=O)(=O)N1CCCCC1 (configuration not stated)	nt	nt	nt	5.5	nt
COc1ccc(NC(=O)CC2C(=O)N(c3ccc(Cl)cc3)C(=S)N2CCc2ccccn2)cc1 (configuration not stated)	nt	nt	nt	6.8	nt
Cn1c(C(=O)Nc2ccc3c(c2)OCO3)cc2sccc21	23.4	95.5*	0.8	16.9	0
SMILES	CYP2C9 inhib	CYP2C19 inh	CYP2C9 activ	Measles CPE	CYP2C19 act
COc1ccc(CCNC(=O)COC(=O)c2ccco2)cc1OC	-9.6	-0.9	1.1	39.0*	1
O=C(Nc1cccnc1)c1ccc2c(c1)C(=O)N(Cc1cccnc1)C2=O	27.0	-13.3	0.7	4.1	1.1
Cc1ccc(C(=O)NCCSc2ccc(Cl)cc2)cc1[N+](=O)[O-]	nt	nt	nt	5.0	nt
O=C1CCCc2oc3ccc(O)cc3c21	nt	nt	nt	1.7	nt
O=C(NCC1CCCO1)C1c2ccccc2C(=O)N1Cc1ccc2c(c1)OCO2 (configuration not stated)	5.1	3.4	0.9	15.9	1
COc1ccc(CNC2CC(=O)N(C)C2=O)cc1 (configuration not stated)	6.1	20.0	0.9	13.6	0.8
Cc1ccc(C)c(C2=CSC3=NS(=O)(=O)CCN23)c1	2.1	4.0	1	27.1	1

Compound activity (PubChem BioAssay)
